In all, about 30,000 compounds went through this assay and about 190 (0.63%) were called active. The list comes from a sample in which actives are over-represented; it also holds similar structures and randomly drawn compounds. Values without a mark were called inactive. Cut-off read from the data, not from the text of the source: active = viability loss activity score above about 50%; inconclusive = no clear call, values can overlap the other calls; inactive = below about 35%.
Assay: BJeLR cell viability loss, primary screen, luminescence, CellTiterGlo ATP (AID 2275);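 note: higher score means fewer live cells and less ATP luminescence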
Details: BJeLR fibroblasts viability, 48 h, active compounds read high, HRASV12, hTERT and SV40 LT/ST transformed, concentration not given here

| SMILES | viability loss activity score |
| --- | --- |
| CSc1nc(COc2ccc(C(C)(C)C)cc2)nc(-n2cccc2)c1C#N | -2.33% |
| CC(C)n1c(SCC(=O)O)nc2cc(Cl)ccc21 | 2.11% |
| CCC(NCC(O)Cn1c2ccccc2c2ccccc21)C(=O)O (stereo unspecified) | -1.06% |
| CCCn1cc(SCC(=O)N2CCc3ccccc32)c2ccccc21 | 1.29% |
| COc1ccc(/C=C/C(=O)O[C@@H]2[C@@H](OC(=O)/C=C/c3ccc(OC)cc3)[C@H](C)O[C@@H](O[C@H]3[C@@H]4C=CO[C@@H](O[C@@H]5O[C@H](CO)[C@@H](O)[C@H](O)[C@H]5O)[C@@H]4[C@@]4(CO)O[C@@H]34)[C@@H]2OC(C)=O)cc1 | -3.51% |
| C=CCSc1nnc2n1CCCN2C(=O)Nc1cccc(Cl)c1 | -3.59% |
| Cc1ccc(NC(=S)Nc2ccc(C)cc2)cc1 | 2.21% |
| Cc1cc(Sc2nnc(C)s2)c2ccccc2n1 | 34.4% |
| COc1cc2c(C(=O)N3CCN(c4ccccc4)CC3)cn(CC(C)C)c(=O)c2cc1OC | -11.1% |
| O=C(CCc1nc2sc3c(c2c(=O)[nH]1)CCCC3)NC1CCCC1 | 1.97% |
| COc1ccc(NS(=O)(=O)c2ccc3c(c2)OCC(=O)N3)cc1 | 3.85% |
| COc1ccc(S(=O)(=O)Nc2cccc3c2O[C@@H](CN(C)Cc2ccc(-c4ccccc4)cc2)[C@H](C)CN([C@H](C)CO)C3=O)cc1 | 1.26% |
| CC(C)Nc1ccc(-n2nc3ccccc3[n+]2[O-])cc1 | 2.31% |
| COc1ccc(S(=O)(=O)N(C)C[C@H]2Oc3ccc(NS(C)(=O)=O)cc3C(=O)N([C@H](C)CO)C[C@H]2C)cc1 | 4.8% |
| CCN(C(=O)CSc1nc2ccccc2c2nc3ccccc3n12)c1cccc(C)c1 | 0.323% |
| CCOC(=O)c1cccc(NC(=O)CCOc2ccccc2)c1 | 2.1% |
| COC(=O)C1=C(C)NC2=C(C(=O)c3ccccc32)C1c1ccc(OC)cc1 (stereo unspecified) | -2.35% |
| COC(Cn1c(SCC(=O)c2cccc(C(F)(F)F)c2)nnc1-c1ccc(Cl)cc1)OC | 2.18% |
| N#Cc1c(-c2ccccc2)c(-c2ccccc2)nn(CC(=O)NN)c1=O | 26.9% |
| NC1=NC(=O)C(Cc2cccc(Cl)c2)S1 (stereo unspecified) | -0.141% |
| COCc1cc(C)nc2sc(C(N)=O)c(N)c12 | 6.31% |
| CCC1CCCCN1C(=O)c1ccc(F)cc1 (stereo unspecified) | 5.08% |

| SMILES | viability loss activity score |
| --- | --- |
| O=C(Nc1ccncc1)c1cccc(COc2ccc3ccccc3c2)c1 | 12.1% |
| CC(C)NC(=O)Nc1ccc2c(c1)C(=O)N([C@@H](C)CO)C[C@H](C)[C@H](CN(C)S(=O)(=O)c1cccs1)O2 | -2.18% |
| CCOc1cc(CNc2ccc(OC)cc2)ccc1OCC(=O)NC(C)(C)C | -0.358% |
| C=CC[C@H]1Cc2ccccc2[C@H](CC=C)N1 | 5.12% |
| CCc1c(C)c(C#N)c2nc3ccccc3n2c1-n1ccnc1 | 1.77% |
| COc1ccc(/C=C2\SC(=O)N(c3ccc(C)cc3)C2=O)cc1 | -2.92% |
| CSc1c(CC(=O)Nc2ccc(C)cc2)[nH]c2ccccc12 | 1.08% |
| COC(OC)c1nc(SCC(=O)Nc2ccc(C(C)C)cc2)ncc1C(=O)O | -6.58% |
| Cc1noc(C)c1NC(=O)Nc1ccc2c(c1)C(=O)N([C@H](C)CO)C[C@H](C)[C@H](CN(C)Cc1ccc(-c3ccccc3)cc1)O2 | -1.86% |
| CC1=C(C(=O)OC2CC(C)CCC2C(C)C)C(c2ccc(Br)cc2)n2nnnc2N1 (stereo unspecified) | -1.4% |
| O=C1CC(c2ccc(F)cc2)CC(O)=C1C=NCCN1CCN(C(=S)Nc2ccccc2)CC1 (stereo unspecified) | 8.57% |
| CC1(C)CC[C@]2(C(=O)O)CC[C@]3(C)C(=CCC4[C@@]5(C)CC[C@H](OC6O[C@H](CO)[C@@H](O)[C@H](O[C@@H]7O[C@H](CO)[C@@H](O)[C@H](O)[C@H]7O)[C@H]6O)C(C)(C)C5CC[C@]43C)[C@@H]2C1 (stereo partly specified) | 17.9% |
| CC[C@H]1CN2CCc3cc(OC)c(OC)cc3[C@@H]2C[C@@H]1C[C@H]1NCCc2cc(OC)c(OC)cc21 | 96.1% (active) |
| N/C(C[n+]1ccccc1)=N\O | -4.49% |
| Cc1oc2cc(Br)c(OC(=O)c3ccco3)cc2c1C(=O)OC(C)C | -1.39% |
| CC(C)(C)c1ccc(/C=C/C(=O)NCCCn2ccnc2)cc1 | 0.598% |
| Cc1cc(-c2nc(C)c(-c3nnc(SCC(=O)Nc4ccccc4)n3C)s2)no1 | -2.45% |
| COc1ccc2c(c1)-c1c(ssc1=S)C(C)(C)N2C(C)=O | 12.8% |
| CN(C)c1ccc(C2CC(c3ccc(Br)cc3)=NN2S(C)(=O)=O)cc1 (stereo unspecified) | 6.95% |
| Cc1noc(C)c1S(=O)(=O)Nc1ccc2c(c1)C(=O)N([C@@H](C)CO)C[C@H](C)[C@H](CN(C)Cc1ccc(C(=O)Nc3ccccc3N)cc1)O2 | 6.72% |
| Oc1ccc(CN2CCCC2)c2cccnc12 | -4.68% |
| Nc1cc(=O)[nH]c2nnc(SCc3ccc(Br)cc3)n12 | -1.86% |

| SMILES | viability loss activity score |
| --- | --- |
| C[C@@H]1CN([C@H](C)CO)C(=O)c2cc(NS(=O)(=O)c3cccs3)ccc2O[C@@H]1CN(C)Cc1ccc(C(F)(F)F)cc1 | 0.614% |
| CC(=O)OCCn1c(=O)c2ccccc2c2ccccc2c1=O | 0.959% |
| O=C1/C(=C/c2cccc(Br)c2)SC(=S)N1CC(=O)N1CCCc2ccccc21 | -6.26% |
| C=CCn1c(SCc2ccc(C(=O)O)cc2)nnc1-c1cccc(OC)c1 | -6.6% |
| CC(C)(C)C(=O)CSc1nc2ccccc2c(=O)n1CC1CC1 | -4.35% |
| C[C@@H]1CN([C@H](C)CO)C(=O)c2cc(NS(=O)(=O)c3ccc(Cl)cc3)ccc2O[C@@H]1CN(C)CC1CCCCC1 | -2.47% |
| Cc1ccccc1NCC(=O)NN | -2.54% |
| CCOC(=O)c1cc(-c2ccc(C)cc2)n(CC(=O)NCC2CCCO2)c1C (stereo unspecified) | -1.7% |
| CCN1C(=O)c2cccc3c(NC(=S)NC(=O)c4ccccc4)ccc1c23 | 2.04% |
| O=C(c1ccccc1)c1cnn(-c2ccc(Cl)cc2)n1 | 14.6% |
| COc1ccc(S(=O)(=O)N(C)C[C@H]2Oc3ccc(N(C)C)cc3C(=O)N([C@@H](C)CO)C[C@@H]2C)cc1 | 0.729% |
| CC(C)(C)c1cc(C(=O)Oc2ccc(Cl)cc2)n(Cc2ccccc2)n1 | 4.03% |
| O=C(NC1CCCC1)c1cc(-c2ccc(Br)cc2)on1 | -5.17% |
| CC(C)N(Cc1nc(-c2ccccc2)no1)C(=O)CCc1ccccc1 | -7.42% |
| CC1C=CCC2C(=O)N(c3cccc(Cl)c3)C(=O)C12 (stereo unspecified) | 0.408% |
| CSc1cccc(NC(=O)CSc2nncn3c2cc2sccc23)c1 | -1.6% |
| O=C(Nc1cccc(-c2nc3ccccc3o2)c1)c1cccc(OCc2ccccc2)c1 | 10.7% |
| Cc1ccc(S(=O)(=O)Nc2ccc3c(c2)C(=O)N([C@@H](C)CO)C[C@@H](C)[C@@H](CN(C)S(=O)(=O)c2ccc(C)cc2)O3)cc1 | 3.23% |
| Cc1ccc(S(=O)(=O)N(CC(=O)NC2CC2)C2CCCCC2)cc1 | 5.79% |
| Cn1c(Cc2nc(-c3cnccn3)no2)nnc1SCC(=O)Nc1ccc(Cl)cc1 | -7.21% |
| O=C(NC1CCCCC1)C1CCC(CNS(=O)(=O)c2ccccc2)CC1 (stereo unspecified) | 6.1% |
| C=CCC(c1cc(Cl)ccc1N)S(=O)(=O)c1ccc(C)cc1 (stereo unspecified) | 0.759% |

| SMILES | viability loss activity score |
| --- | --- |
| COc1ccc(-n2nc(C(=O)NC3CCCC(C)C3C)c3c4ccccc4n(C)c3c2=O)cc1 (stereo unspecified) | 0.653% |
| CC[C@]1(O)C[C@@H]2CN(CCc3c([nH]c4ccccc34)[C@@](C(=O)OC)(c3cc4c(cc3OC)N(C)[C@H]3[C@@](O)(C(=O)OC)[C@H](OC(C)=O)[C@]5(CC)C=CCN6CC[C@]43[C@@H]65)C2)C1 | 64.7% (active) |
| CCOC(=O)N1CCN(C(=O)CSc2ncnc3c2nnn3Cc2ccc(F)cc2)CC1 | -1.44% |
| Cc1ccc(N2C(=O)c3oc4cc(C)c(C)cc4c(=O)c3C2c2ccc(O)cc2)nc1 (stereo unspecified) | -1.21% |
| COc1ccc2[nH]c3c(=O)n(Cc4ccc(C(=O)NCc5cccnc5)cc4)c(=S)[nH]c3c2c1 | 2.75% |
| COc1ccc(Cn2c(=O)oc3ccccc32)cc1 | -1.69% |
| Cc1ccc(CNC(=O)CCC(=O)Nc2ccc3nc(N4CCCCC4)cc(C)c3c2)cc1 | 0.494% |
| O=C1C2=C(Nc3ccccc3S(=O)(=O)C2c2ccc(Cl)cc2)c2ccccc21 (stereo unspecified) | 0.962% |
| Cc1ccc(S(=O)(=O)N(C)C[C@@H]2Oc3c(NC(=O)NC(C)C)cccc3C(=O)N([C@H](C)CO)C[C@H]2C)cc1 | 0.297% |
| CC(C)(C)c1nc(=S)[nH][nH]1 | -5.55% |
| O=S(=O)(Nc1ccccc1C(F)(F)F)c1ccc2c(c1)CCO2 | 2.04% |
| CCN(/C=C1\SC(=S)N(c2ccc(OC)cc2)C1=O)CC | -2.34% |
| NC(=O)Cn1nnc2sc3c(c2c1=O)CCCC3 | 10.6% |
| COc1cc2c(cc1OC)C1CN3CCc4cc(OC)c(OC)cc4C3CN1CC2 (stereo unspecified) | 18.2% |
| CC(C)NC(=O)Cn1c2ccccc2c2cn[nH]c(=O)c21 | -1.32% |
| CCCCN(Cc1ccccc1)S(=O)(=O)c1ccc2c(c1)oc(=O)n2CC(=O)OCC | -1.44% |
| CC(C)c1ccc(S(=O)(=O)N2CCN(S(=O)(=O)c3ccc(C(C)C)cc3)C(C)C2)cc1 (stereo unspecified) | 4.1% |
| Cc1ccc(S(=O)(=O)N(CC(=O)Nc2ccc3c(c2)OCCO3)C2CCCCC2)cc1 | -4.45% |
| COc1ccc(NC(=S)N2CCCC(c3ccccc3)=N2)cc1 | -2.21% |
| CS(=O)(=O)c1sc(C(=O)Nc2ccccc2Cl)c2c1C=CCC2 | -1.24% |
